Compound activity (PubChem BioAssay)
RXFP1 antag: blocks the human relaxin receptor RXFP1. HEK293-RXFP1, relaxin-stimulated cAMP HTRF, 30 min; active compounds read low. hit rate 0.59% among 350,000. activity change, negative = inhibition, % at 57.5 µM. AID 1259400. Q9HBX9;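 active = activity change of -60% or lower, but not beyond a set lower limit; inconclusive = change between -60% and -40%, or beyond the set limit; inactive = change above -40%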; also: % is scaled to controls: 0 for no effect and ±100 for the full control effect
RXFP1 agonist: activates the human relaxin receptor RXFP1. Q9HBX9. HEK293T-RXFP1 cAMP TR-FRET, 30 min; response scale: percent of porcine relaxin response, buffer zero. Potency, µM (series often up to 57.5 µM), for the others: top-dose activation, most hits filed as activators. hit rate 0.3% among 370,000. AID 2676; active = well fitted activation curve with a large enough effect; inconclusive = small, poorly fitted or top-dose-only effect; also: potency is read from the fitted curve at half-maximal effect; % is scaled to controls: 0 for no effect and ±100 for the full control effect; nearly all actives have a fitted effect of over 60% in size
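HEK293T cells stably expressing RXFP1 were pretreated with the PDE4 inhibitor Ro 20174, exposed to compounds for 30 min at 37C, lysed, and cAMP was read by TR-FRET. Data normalized to buffer (basal) and 29 nM porcine relaxin (100%).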
gsp ag: activates gsp, the McCune-Albright syndrome mutation; gsp mutant cells, cAMP HTRF, 30 min; Potency, µM (top dose mostly 76.9 µM), inactives show top-dose activation (cAMP increase), usual class: activators; hit rate 0.13% among 340,000; active = well fitted activation curve with a large enough effect; inconclusive = small, poorly fitted or top-dose-only effect, or another doubt; inactive = no such curve, though single readings can be large or run the other way; cell line not stated here;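 also: phosphodiesterase inhibitor Ro 20-1724 added with compounds to block cAMP breakdown; potency is read from the fitted curve at half-maximal effect; nearly all actives have a fitted effect of over 60% in size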
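Cells in DMEM/10% FBS with G418 were pretreated with compounds in DMSO plus […] (300 uM stock) for 30 min at 37C. cAMP was measured by HTRF (cAMP-d2 plus anti-cAMP antibody-K) after 30 min at room temperature.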
ClpP mod: qHTS Assay for Activators of ClpP; ATP-dependent Clp protease proteolytic subunit (Bacillus subtilis (strain 168)), P80244; purified B. subtilis ClpP, FRET peptide cleavage, 20 min; Potency, µM (doses to about 57.5 µM), inactives show at the highest dose activity change, negative = active; hit rate 1.9% among 340,000; active = well fitted falling curve with a large enough effect; inconclusive = small, poorly fitted or top-dose-only effect; inactive = no such curve, though single readings can be large or run the other way; also: potency is read from the fitted curve at half-maximal effect; the source files actives as falling curves though it sought activators and does not explain the sign; nearly all actives have a fitted effect of over 65% in size
Target sequence (P80244 whole entry, looked up): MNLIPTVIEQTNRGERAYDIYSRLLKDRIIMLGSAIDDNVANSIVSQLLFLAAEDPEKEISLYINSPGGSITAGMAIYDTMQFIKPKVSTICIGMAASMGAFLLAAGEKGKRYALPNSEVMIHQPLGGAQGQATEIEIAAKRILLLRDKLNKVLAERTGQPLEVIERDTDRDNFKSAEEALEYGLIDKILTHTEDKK
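Purified B. subtilis ClpP, 10 microg/mL final in Tris/HCl pH8 with KCl, BSA, glycerol and Tween-20, cleaved an Abz/nitrotyrosine-quenched decapeptide. Fluorescence (ex 320, em 430) was read at 0 and 20 min at room temperature. Delta was normalized to 5.8 microM ADEP and DMSO/no-enzyme controls.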
gsp antagonist: antagonizes gsp, the McCune-Albright syndrome mutation; gsp-mutant cells, cAMP HTRF, 30 min; Potency, µM (doses to about 76.9 µM), for inactives: at the highest dose activity change, negative = inhibition, usual class: inhibitors; hit rate 0.4% among 340,000; calls by dose curve; cell line not stated here;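 also: intracellular cAMP measured with PDE inhibitor Ro 20-1724 present during compound exposure; potency is read from the fitted curve at half-maximal effect; % is scaled to controls: 0 for no effect and ±100 for the full control effect; nearly all actives have a fitted effect of over 65% in size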
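G418-selected cells were plated in DMEM/10% FBS for 16-24 h at 37C, then treated with compounds plus the PDE inhibitor […] (300 uM solution added) for 30 min at 37C. Intracellular cAMP was measured by HTRF after 30 min lysis at room temperature.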
Akt phos inh: inhibitors of Akt phosphorylation. Neuro2A IGF-stimulated pAkt S473 HTRF, 20 min; active compounds read low. activity change, % for hits at 50 µM. hit rate 0.32% among 360,000; in the data active = activity change below about -80%; inconclusive = mostly about -51% to -80%; also: % is scaled to controls: 0 for no effect and ±100 for the full control effect
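Neuro2A cells (4,500/well, DMEM with 0.5% FBS) were treated with compound at a single 50 µM final concentration, stimulated with 6 nM IGF for 20 min at 37 °C, and lysed. Phospho-Akt Ser473 was read by HTRF as 665/615 ratio ×10^4.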
Starred values were filed as active, the others as inactive; i = inactive; ? = inconclusive; / = not tested or not shown; [ ] = another dose, or the depositor's remark. Rows were chosen to be rich in hits. Some 2.7% of all compounds tested hit in one or more screens of this group.

SMILES	RXFP1 antag	RXFP1 agonist	gsp ag	ClpP mod	gsp antagonist	Akt phos inh
CC(C)CCn1c(=O)c2ccccc2n2c(CCC(=O)NCC3CCCO3)nnc12 (configuration not stated)	-13	?	32µM*	-22%	6%	i
Cc1ccc(/C(O)=C2\C(=O)C(=O)N(CC(C)O)C2c2cccc(F)c2)cc1 (configuration not stated)	21	15%	?	1%	21%	-113%*
CC(NCC(O)COCCC12CC3CC(CC(C3)C1)C2)c1ccccc1 (configuration not stated)	-62*	1%	?	0%	1%	i
CSc1c(C#N)c(N)c(C#N)c2c1COC(C)(C)C2	0	3%	-3%	14µM*	-1%	i
CCOC(=O)c1c(-c2ccc(F)cc2)csc1/N=C/N(C)C	-18	2%	-9%[15.4 µM]	25µM*	1%	i
O=C(COc1cccc2ccccc12)Nc1cc(Cl)ccc1C(=O)O	-81*	2%	15%[15.4 µM]	0%	?	i
Cc1nc2c(C(=O)NCc3ccc4c(c3)OCO4)c[nH]n2c(=O)c1Cl	23	-2%	-4%	32µM*	-16%	i
CCOC(=O)/C=C1\CN(Cc2ccc(OC)cc2)S(=O)(=O)c2ccc(C(F)(F)F)cc21	/	/	/	-1%	/	/
CC(=O)N1N=C(c2ccccc2)OC12CCCC2	1	1%	-16%	4%	6%	i
Cc1ccc(S(=O)(=O)/N=C(/Nc2c(C)cccc2C)c2ccccc2)cc1	-15	/	-1%	-1%	-5%	i
CCCCOCCCNc1ncnc2c1[nH]c1ccccc12	-3	-3%	0%	28µM*	7.9µM*	i
O=C(NCCCn1ccnc1)c1ccccc1NS(=O)(=O)c1ccc(F)c(F)c1	-6	-1%	10%	-6%	1%	i
N#Cc1ccc(-c2cccc3nccn23)cc1	/	/	/	4%	/	i
CCS(=O)(=O)c1nc(S(=O)(=O)c2ccc(Cl)cc2)c(N2CCCC2)s1	-4	?	13µM*	-1%	-15%	/
COC(=O)c1ccc2c(=O)n(Cc3ccc4c(c3)OCO4)c(=S)[nH]c2c1	6	?	-7%	-2%	10%	i
CC(C)[N+](C)(C)CC(O)COc1cccc2ccccc12 (configuration not stated)	10	/	/	/	/	/
CCc1cccc(NC(=O)C2CCC(CNS(=O)(=O)c3ccc(Br)s3)CC2)c1 (configuration not stated)	-16	-2%	/	2%	/	/
Cc1cc(C)n(-c2nc(NCCCN(C)C)c3c4c(sc3n2)COC(C)(C)C4)n1	-9	-3%	6%[15.4 µM]	-2%	4%	i
Nc1ccc2nc(-c3ccc(N)c(Cl)c3)[nH]c2c1	-5	6%	?	3.5µM*	?	i
CNC(=S)N=Nc1c(O)[nH]c2ccccc12	/	0%	-18%	-6%	4%	i
CC(C)CCN1C(=O)c2ccc(C(=O)Nc3ccc(Br)cc3C(=O)O)cc2C1=O	-7	0%	5%	0%	35µM*	i
CC(OC(=O)c1ccc2c(c1)OCCO2)C(=O)NC1CCCCC1C (configuration not stated)	-72*	0%	12%[15.4 µM]	/	9%	i
COc1ccc(-c2cc3nc(-c4ccccc4)cc(N4CCC(O)CC4)n3n2)cc1	2	15%	9%[15.4 µM]	/	?	i
COc1ccc(OCCN(C)CC(=O)Nc2c(C)cccc2C)cc1	-3	2%	5%[15.4 µM]	20µM*	10%	i
S=c1[nH]nc(C2CCCCC2)n1/N=C/c1ccccc1Cl	-37	-3%	27%[15.4 µM]	1%	40µM*	i
SMILES	RXFP1 antag	RXFP1 agonist	gsp ag	ClpP mod	gsp antagonist	Akt phos inh
COc1ccc(-c2cc(C(=O)OCC(=O)c3cccc(OC)c3)c3cccc(Cl)c3n2)cc1	/	5%	/	-2%	/	/
Cc1cc(C)cc(CC(=O)N2CCC2(C)C(=O)NS(=O)(=O)c2ccc(C(C)(C)C)cc2)c1 (configuration not stated)	/	/	/	-3%	/	i
CCOc1ccc2oc(C(=O)OCC(=O)NC(=O)NC3CCCC3)c(C)c2c1	5	2%	-24%	22µM*	-8%	i
O=C(OCc1cccc([N+](=O)[O-])c1)c1cnccn1	0	22µM*	5.6µM*	-1%	16%	i
CCOc1ccc2[nH]c(C)c(CN3CCN(C)CC3)c(=O)c2c1	0	2%	-25%	-4%	1%	/
COc1cccc(-c2nc3ccccc3s2)c1	-8	-1%	17%	28µM*	7%	i
COc1cccc(/C=N/NC(=O)c2cccc3ccccc23)c1	10	-1%	14%	-6%	7%	i
CS(=O)(=O)c1ccc(S(=O)CC(=O)OCc2ccccc2)c([N+](=O)[O-])c1 (configuration not stated)	-108*	1%	-8%[15.4 µM]	/	?	i
COc1ccccc1CCn1c(N)c(C#N)c2nc3ccccc3nc21	-21	1%	-44%	32µM*	-3%	/
COc1ccc2nc(CC(C)(C)CC(=O)O)c[n+]([O-])c2c1	-3	3%	-22%	16µM*	-5%	i
O=c1[nH]c2ccccc2nc1-c1cccs1	2	3%	13%	14µM*	7%	i
COC(=O)CSc1ncc2c(n1)-c1ccccc1N(Cc1ccccc1C)S2(=O)=O	-4	6%	/	-21%	/	/
OC1(c2ccccc2)CC(c2ccccc2)c2ccccc2O1 (configuration not stated)	-77*	/	-4%	/	?	i
CC[N+](C)(C)c1ccc(/C=C/c2ccnc3ccccc23)cc1	/	/	/	-1%	/	/
CCOc1ccc(S(=O)(=O)N(C)c2ccc(OCC(=O)Nc3ccccc3F)cc2)cc1	5	2%	-4%[15.4 µM]	-2%	-12%	i
COCc1ccc(C(=O)Nc2cccc(S(=O)(=O)N(C)c3ccccc3)c2)cc1	3	/	23%	/	-22%	i
CCN(c1cccc(C)c1)S(=O)(=O)c1c(C)[nH]c(=O)[nH]c1=O	18	0%	2%	-2%	2%	i
COC(=O)C1=C(C)NC(C)=C(C(=O)OC)C1C(=O)OCCN1C(=O)c2ccccc2C1=O	-9	0%	11%	7.1µM*	2%	i
Cc1cc(C)c(S(=O)(=O)N2CCN(C(=O)c3c(C)nn(-c4ccccc4)c3Cl)CC2)c(C)c1	-15	/	-5%	2%	25µM*	i
O=C(Cn1ccc2cc(S(=O)(=O)N3CCCC3)ccc21)NCc1ccc(Cl)cc1	3	2%	/	-8%	/	/
CCSc1nc(-c2ccc(OC)cc2)ccc1C#N	-12	2%	-14%	28µM*	-8%	i
